Experimental data taken from PubChem BioAssay (NCATS).
Where “and” joins values, the source holds several entries; their conditions need not be identical. Equal values may be shown once. Records with an inconclusive call do not appear. Entries that show only a call come without a potency. Where a structure was tested more than once in an assay, its records may differ in their call. A number with no mark means an inactive call. Calls of active or inactive are those of the source. The call rests on the fitted dose curve; in most records, active means well fitted curve in the direction sought with a large enough effect; inconclusive means small, poorly fitted or top-dose-only effect, or another doubt; inactive means no such curve, though single readings can be large; an effect the other way counts as inactive or inconclusive.

How the values were obtained:
HEK293 = assay: Cytotoxic Profiling of Annotated Libraries Using Quantitative High-Throughput Screening (AID 1296008); conditions: Five cell lines viability, CellTiter-Glo ATP luminescence, 48-72 h; max response: stronger effect = lower value; further: nearly all actives have a fitted effect of over 60% in size; further: potency means the concentration at half of the fitted maximal effect
Summary of the method: (§1)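 Compounds were pin-transferred onto cells and incubated 48 or 72 hr at 37 degree Celsius, 95% humidity. CellTiter-Glo was added, plates sat 10 min at room temperature, then ATP-coupled luminescence was imaged as the viability read-out.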

HaCat [1] = assay: as above; conditions: Five cell lines viability, CellTiter-Glo ATP luminescence, 48-72 h; max response: stronger effect = lower value
Summary of the method: as §1

NIH3T3 [2] = assay: as above; conditions: Five cell lines viability, CellTiter-Glo ATP luminescence, 48-72 h; max response: stronger effect = lower value
Summary of the method: as §1

C33A = assay: Primary qHTS to identify gynecologic anti-cancer compounds using libraries of approved drugs and bioactive compounds (AID 1345084); conditions: Gynecologic cancer cell panel viability, ATPlite luminescence, 48 h; series mostly up to 57.5 µM; further: nearly all actives have a fitted effect of over 55% in size; further: potency means the concentration at half of the fitted maximal effect
Summary of the method: (§2)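 48 h compound exposure at 37 C, 5% CO2; five-point qHTS. ATPlite luminescence readout of cell ATP.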

CAOV3 = assay: as above; conditions: Gynecologic cancer cell panel viability, ATPlite luminescence, 48 h; series mostly up to 57.5 µM
Summary of the method: as §2

CASKI = assay: as above; conditions: Gynecologic cancer cell panel viability, ATPlite luminescence, 48 h; series mostly up to 57.5 µM
Summary of the method: as §2

Es-2 = assay: as above; conditions: Gynecologic cancer cell panel viability, ATPlite luminescence, 48 h; series mostly up to 57.5 µM
Summary of the method: as §2

HeLa = assay: as above; conditions: Gynecologic cancer cell panel viability, ATPlite luminescence, 48 h; series mostly up to 57.5 µM
Summary of the method: as §2

Hek293T [3] = assay: as above; conditions: Gynecologic cancer cell panel viability, ATPlite luminescence, 48 h, control line for the selectivity index; series mostly up to 57.5 µM
Summary of the method: as §2

JEG-3 = assay: as above; conditions: Gynecologic cancer cell panel viability, ATPlite luminescence, 48 h; series mostly up to 57.5 µM
Summary of the method: as §2

HACAT [4] = assay: qHTS assay to identify novel small-molecules to repurpose for Merkel cell carcinoma treatment (AID 1296009); conditions: MCC and control cell lines, CellTiter-Glo viability, 72 h; series mostly up to 44.8 µM; further: nearly all actives have a fitted effect of over 60% in size
Summary of the method: (§3)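 Viability readout: ATP luminescence (CellTiter-Glo) after 72 hr drug exposure at 37 degree celsius. Dose-response format was 8 points for NPC and 11 points for MIPE; data normalized to in-plate controls.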

NIH3T3 [5] = assay: as above; conditions: MCC and control cell lines, CellTiter-Glo viability, 72 h; at 44.8 µM (top of the series) unless noted
Summary of the method: as §3

HEK293T [6] = assay: as above; conditions: MCC and control cell lines, CellTiter-Glo viability, 72 h; at 44.8 µM (top of the series) unless noted
Summary of the method: as §3

KB-3-1 = assay: Cytotoxic Profiling of Annotated Libraries Using Quantitative High-Throughput Screening (AID 1296008); conditions: Five cell lines viability, CellTiter-Glo ATP luminescence, 48-72 h; max response: stronger effect = lower value; further: nearly all actives have a fitted effect of over 60% in size; further: potency means the concentration at half of the fitted maximal effect
Summary of the method: as §1

C[C@H]1Oc2cc(cnc2N)-c2c(nn(C)c2C#N)CN(C)C(=O)c2ccc(F)cc21
max response (HEK293): -113% | max response (HaCat [1]): -103% | Potency (NIH3T3 [2]): 13.2 µM (active) | max response (NIH3T3 [2]): -87.5% | Potency (C33A): inactive | Potency (CAOV3): inactive | Potency (CASKI): inactive | Potency (Es-2): inactive | Potency (HeLa): inactive | Potency (Hek293T [3]): inactive | Potency (JEG-3): inactive

CCCCCCOc1cc2c(cc1N(C)c1ncc(C(=O)O)cn1)C(C)(C)CCC2(C)C
max response (HEK293): 3.1% | outcome (HaCat [1]): inactive | outcome (NIH3T3 [2]): inactive | Potency (HACAT [4]): inactive | outcome (NIH3T3 [5]): inactive | Potency (C33A): inactive | Potency (CAOV3): inactive | Potency (CASKI): inactive | Potency (Es-2): inactive | Potency (HeLa): inactive | Potency (Hek293T [3]): inactive | Potency (JEG-3): inactive

C=C1C[C@@]23CCC4[C@@](C)(CCC[C@@]4(C)C(=O)OC)C2CC[C@@H]1C3 (stereo partly drawn)
outcome (HEK293): inactive | outcome (HaCat [1]): inactive | max response (NIH3T3 [2]): 0.656% | Potency (HACAT [4]): inactive | outcome (HEK293T [6]): inactive | Potency (C33A): inactive | Potency (CAOV3): inactive | Potency (CASKI): inactive | Potency (Es-2): inactive | Potency (HeLa): inactive | Potency (Hek293T [3]): inactive | Potency (JEG-3): inactive

COc1cc2ncnc(Nc3cccc(O)c3)c2cc1OC
max response (HEK293): -2.36% | Potency (HaCat [1]): 4.61 µM (active) | outcome (KB-3-1): inactive | Potency (Es-2): inactive | Potency (HeLa): inactive | Potency (Hek293T [3]): inactive | Potency (JEG-3): inactive

C=C1C(=O)OC2C1CCC(=C)C1CC(OC(C)=O)C(=C)C12 (stereo not drawn)
Potency (HEK293): 11.6 µM (active) | max response (HaCat [1]): -12% | max response (KB-3-1): 1.53% | Potency (HeLa): inactive

CC(C)N(CCCCOCC(=O)NS(C)(=O)=O)c1cnc(-c2ccccc2)c(-c2ccccc2)n1
outcome (HEK293): inactive | outcome (HaCat [1]): inactive | max response (NIH3T3 [2]): -0.443% | Potency (HACAT [4]): inactive | outcome (HEK293T [6]): inactive | Potency (C33A): inactive | Potency (CAOV3): inactive | Potency (CASKI): inactive | Potency (Es-2): inactive | Potency (HeLa): inactive | Potency (Hek293T [3]): inactive | Potency (JEG-3): inactive

COc1ccc(-n2[nH]c(=O)c3[nH]c4cc(Cl)ccc4c(=O)c3c2=O)c(C)c1
outcome (HEK293): inactive | outcome (HaCat [1]): inactive | max response (NIH3T3 [2]): 4.85% | Potency (HACAT [4]): inactive | outcome (HEK293T [6]): inactive | Potency (C33A): inactive | Potency (CAOV3): inactive | Potency (CASKI): inactive | Potency (Es-2): inactive | Potency (HeLa): inactive | Potency (Hek293T [3]): inactive | Potency (JEG-3): inactive

COC(=O)C1(C)c2[nH]c3ccccc3c2CCN1C(=O)CCl (stereo not drawn)
Potency (HEK293): 7.31 µM (active) | Potency (KB-3-1): 20.6 µM (active)

C=C(C)C(=O)O[C@H]1CC2=CC(C/C(C)=C\[C@H]3OC(=O)C(=C)[C@H]13)OC2=O (stereo partly drawn)
Potency (HEK293): 4.53 µM (active) | Potency (HaCat [1]): 12.8 µM (active) | max response (KB-3-1): -20.7% | Potency (CASKI): inactive | Potency (HeLa): inactive | Potency (JEG-3): inactive

C[C@@H]1C[C@@H]2O[C@H]2/C=C\C=C\C(=O)Cc2c(Cl)c(O)cc(O)c2C(=O)O1
Potency (HEK293): 0.286 µM (active) | Potency (HaCat [1]): 3.6 µM (active) | Potency (KB-3-1): 2.27 µM (active) | Potency (HeLa): inactive | Potency (JEG-3): inactive

CNS(=O)(=O)c1ccccc1Nc1nc(Nc2ccc(N3CCN(C)CC3)cc2OC)ncc1Cl
Potency (HEK293): 1.3 µM (active) | Potency (HaCat [1]): 2.59 µM (active) | Potency (KB-3-1): 0.92 µM (active) | Potency (CASKI): 7.08 µM (active) | Potency (Es-2): 12.6 µM (active) | Potency (HeLa): 2 µM (active) | Potency (Hek293T [3]): 12.6 µM (active)

CC(C)[C@@H](CS(=O)(=O)C(C)C)N1C(=O)[C@@](C)(CC(=O)O)C[C@H](c2cccc(Cl)c2)[C@H]1c1ccc(Cl)cc1
Potency (HEK293): 16.6 µM (active) | max response (HaCat [1]): -29% | Potency (NIH3T3 [2]): 6.51 µM (active) and 7.41 µM (active) | Potency (C33A): inactive | Potency (CAOV3): inactive | Potency (CASKI): inactive | Potency (Es-2): inactive | Potency (HeLa): inactive | Potency (Hek293T [3]): inactive | Potency (JEG-3): inactive

CCNCc1nc2c(N)nc3ccccc3c2n1CC(C)(C)O
max response (HEK293): -9.18% | outcome (HaCat [1]): inactive | outcome (NIH3T3 [2]): inactive | Potency (HACAT [4]): inactive | outcome (NIH3T3 [5]): inactive | Potency (C33A): inactive | Potency (CAOV3): inactive | Potency (CASKI): inactive | Potency (Es-2): inactive | Potency (HeLa): inactive | Potency (Hek293T [3]): inactive | Potency (JEG-3): inactive

CC(O)/C=C/C1(O)C2(C)COC1(C)CC(O)C2 (stereo not drawn)
max response (HEK293): -7.99% | max response (HaCat [1]): -4.33% | max response (KB-3-1): -4.44% | Potency (Es-2): inactive

C=C1C(=O)O[C@H]2C1[C@H](OC(=O)/C(=C/CO)COC(=O)/C(C)=C/CO)CC(=C)[C@@H]1CC(=O)[C@@H](C)[C@@H]12 (stereo partly drawn)
Potency (HEK293): 11.2 µM (active) | max response (HaCat [1]): -52.7% | max response (KB-3-1): -3.1% | Potency (CAOV3): inactive | Potency (CASKI): inactive | Potency (HeLa): inactive | Potency (Hek293T [3]): inactive
